PubChem BioAssay AID1159580 (chemical genetic matrix, 2015)
Several values for one entry are separate records, joined by “and”; a condition that tells them apart may be missing. Equal entries are not always repeated. Out of some 5,500 compounds screened, about 2,000 (36%) were called active. Inconclusive results (about 18%) are left out. Rule as the data show it: active = normalized growth mostly below about 0.91 (no sharp cut-off); inconclusive = no clear call, values can overlap the other calls; inactive = mostly above about 0.92. This is one part of the list.

Assay: chemical genetic growth profiling, strain panel (AID 1159580);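 also: tested at 20 µM; growth read once vehicle control cultures reached saturation at 30 °C; 1 = growth at the plate median or of vehicle wells; lower values mean less growth of the strain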
Settings: S. cerevisiae deletion strains, growth OD

Measured: normalized growth

COc1c2occc2cc2ccc(=O)oc12
active: locus YBR009C, strain hhf1, stronger effect = lower value 0.878 | locus YCL011C, strain gbp2, stronger effect = lower value 0.88 | locus YCL016C, strain dcc1, stronger effect = lower value 0.888 | locus YDR195W, strain ref2 1.17 [resistant] | locus YHR142W, strain chs7, stronger effect = lower value 0.856 | locus YJL092W, strain hpr5, stronger effect = lower value 0.917
inactive: locus YAL013W, strain DEP1, stronger effect = lower value 0.992 | locus YAL021C, strain ccr4, stronger effect = lower value 0.966 | locus YAL026C, strain drs2, stronger effect = lower value 0.954 | locus YAL030W, strain snc1, stronger effect = lower value 0.975 | locus YBL061C, strain skt5, stronger effect = lower value 0.973 | locus YBR021W, strain FUR4, stronger effect = lower value 1.08 | locus YBR023C, strain chs3, stronger effect = lower value 0.926 | locus YBR171W, strain sec66, stronger effect = lower value 0.945 | locus YBR229C, strain ROT2, stronger effect = lower value 1.01 | locus YBR231C, strain swc5, stronger effect = lower value 1.03 | locus YBR279W, strain paf1, stronger effect = lower value 0.98 | locus YCL029C, strain bik1, stronger effect = lower value 0.976 | locus YCL061C, strain MRC1, stronger effect = lower value 0.931 | locus YCL069W, strain vba3, stronger effect = lower value 0.96 | locus YCR088W, strain abp1, stronger effect = lower value 0.998 | locus YDL005C, strain med2, stronger effect = lower value 0.987 | locus YDL035C, strain GPR1, stronger effect = lower value 0.956 | locus YDL040C, strain nat1, stronger effect = lower value 0.995 | locus YDL074C, strain BRE1, stronger effect = lower value 0.908 | locus YDL101C, strain DUN1, stronger effect = lower value 0.958 | locus YDL134C, strain PPH21, stronger effect = lower value 0.997 | locus YDL185W, strain tfp1, stronger effect = lower value 0.928 | locus YDL192W, strain arf1, stronger effect = lower value 0.969 | locus YDR001C, strain nth1, stronger effect = lower value 0.983 | locus YDR069C, strain doa4, stronger effect = lower value 0.964 | locus YDR101C, strain arx1, stronger effect = lower value 0.993 | locus YDR137W, strain rgp1, stronger effect = lower value 0.954 | locus YDR150W, strain NUM1, stronger effect = lower value 0.952 | locus YDR159W, strain sac3, stronger effect = lower value 1.02 | locus YDR162C, strain NBP2, stronger effect = lower value 0.931 | locus YDR297W, strain sur2, stronger effect = lower value 0.978 | locus YDR318W, strain mcm21, stronger effect = lower value 0.953 | locus YDR334W, strain swr1, stronger effect = lower value 0.919 | locus YDR335W, strain msn5, stronger effect = lower value 0.982 | locus YDR388W, stronger effect = lower value 0.985 | locus YDR392W, strain spt3, stronger effect = lower value 0.852 | locus YDR502C, strain sam2, stronger effect = lower value 0.957 | locus YEL003W, strain gim4, stronger effect = lower value 0.988 | locus YEL037C, strain rad23, stronger effect = lower value 0.944 | locus YEL061C, strain CIN8 (second series), stronger effect = lower value 0.981 | locus YEL061C, strain CIN8, stronger effect = lower value 0.999 | locus YER015W, strain faa2, stronger effect = lower value 0.965 | locus YER016W, strain bim1, stronger effect = lower value 1 | locus YER110C, stronger effect = lower value 0.948 | locus YER111C, strain swi4, stronger effect = lower value 0.973 | locus YER155C, strain BEM2 (second series), stronger effect = lower value 0.866 | locus YER155C, strain BEM2, stronger effect = lower value 1.03 | locus YER167W, strain BCK2, stronger effect = lower value 0.982 | locus YFR010W, strain ubp6, stronger effect = lower value 0.94 | locus YGL078C, strain dbp3, stronger effect = lower value 0.99 | locus YGL086W, strain mad1, stronger effect = lower value 0.961 | locus YGL167C, strain pmr1, stronger effect = lower value 0.998 | locus YGL173C, strain kem1, stronger effect = lower value 0.973 | locus YGL227W, strain vid30, stronger effect = lower value 0.988 | locus YGL240W, strain doc1, stronger effect = lower value 0.99 | locus YGL248W, strain PDE1, stronger effect = lower value 0.999 | locus YGL253W, strain hxk2, stronger effect = lower value 0.942 | locus YGR078C, strain PAC10, stronger effect = lower value 0.922 | locus YGR135W, strain pre9, stronger effect = lower value 0.935 | locus YGR229C, strain SMI1, stronger effect = lower value 0.948 | locus YGR252W, strain gcn5, stronger effect = lower value 0.817 | locus YHR013C, strain ard1, stronger effect = lower value 0.935 | locus YHR027C, strain rpn1, stronger effect = lower value 0.956 | locus YHR030C, strain SLT2, stronger effect = lower value 0.995 and 1.02 | locus YHR079C, strain IRE1 (second series), stronger effect = lower value 0.992 | locus YHR079C, strain IRE1, stronger effect = lower value 1.03 | locus YHR094C, strain hxt1, stronger effect = lower value 0.988 | locus YHR129C, strain ARP1, stronger effect = lower value 0.996 | locus YHR200W, strain rpn10, stronger effect = lower value 0.928 | locus YIL066C, strain RNR3, stronger effect = lower value 0.933 | locus YIL073C, strain SPO22, stronger effect = lower value 0.865 | locus YIL125W, strain kgd1, stronger effect = lower value 1 | locus YIR030C, strain dcg1, stronger effect = lower value 0.998 | locus YJL095W, strain BCK1 (second series), stronger effect = lower value 0.982 | locus YJL095W, strain BCK1, stronger effect = lower value 0.911 and 1.02 | locus YJL115W, strain asf1, stronger effect = lower value 0.943 | locus YJL129C, strain trk1, stronger effect = lower value 0.987 | locus YJL134W, strain LCB3, stronger effect = lower value 0.985 | locus YJL154C, strain vps35, stronger effect = lower value 0.984 | locus YJL164C, strain tpk1, stronger effect = lower value 0.945 | locus YJL166W, strain qcr8, stronger effect = lower value 0.943 | locus YJL168C, strain set2, stronger effect = lower value 0.985 | locus YJL187C, strain SWE1 (second series), stronger effect = lower value 0.974 | locus YJL187C, strain SWE1, stronger effect = lower value 0.976 | locus YJR043C, strain POL32, stronger effect = lower value 0.953 | locus YJR066W, strain TOR1, stronger effect = lower value 0.969
